# Shown are actives, neighbours in structure and some others; about 10% of the full set was active somewhere.
# aGal spleen mod: inhibitors or activators of human alpha-galactosidase in spleen homogenate. human spleen homogenate, 4MU-alpha-Gal fluorescence, 40 min. P06280. hit rate 0.008% among 240,000. AID 2107. Potency, µM (titrated, usually from 80 µM), inactives show at the highest dose activity change, negative = inhibition, hits mostly inhibitors;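 also: potency is read from the fitted curve at half-maximal effect; 0% = enzyme with vehicle and -100% = no enzyme basal signal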
#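 Fluorogenic readout (Ex 365/Em 440 nm) of 4-methylumbelliferone released from 1 mM 4-MU-alpha-galactoside by spleen homogenate, 40 min at 37C, pH 5.0. Data normalized to no-enzyme and enzyme controls; Hill-equation AC50 from compound titrations.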
# GLA inh pH 4.5: inhibitors of human alpha-galactosidase A at pH 4.5; purified enzyme, 4-MU-alpha-Gal fluorescence, pH 4.5; activity change, negative = inhibition, % at 105 µM; 230,000 tested, under 10 active; AID 1467;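 also: 0% = full activity with enzyme and -100% = basal without enzyme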
# Target sequence (P06280 whole entry, looked up): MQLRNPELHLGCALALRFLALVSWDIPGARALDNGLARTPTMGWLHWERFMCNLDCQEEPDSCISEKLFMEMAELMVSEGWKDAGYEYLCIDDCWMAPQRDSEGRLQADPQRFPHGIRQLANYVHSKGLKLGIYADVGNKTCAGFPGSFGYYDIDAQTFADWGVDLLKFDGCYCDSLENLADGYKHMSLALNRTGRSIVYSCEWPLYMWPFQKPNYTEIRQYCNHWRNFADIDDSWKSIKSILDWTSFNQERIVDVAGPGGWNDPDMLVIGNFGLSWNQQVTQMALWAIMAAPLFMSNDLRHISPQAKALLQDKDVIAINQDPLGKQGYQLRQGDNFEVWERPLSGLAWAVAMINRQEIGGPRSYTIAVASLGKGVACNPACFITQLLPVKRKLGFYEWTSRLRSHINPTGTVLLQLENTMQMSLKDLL
# PNC assembly inh: blocks assembly of the perinucleolar compartment; hit rate 3.1% among 140,000; activity change (PNC), negative = inhibition, % at 10 µM; PC3M PTB-GFP, PNC prevalence imaging, 16 h; hits give low values;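 active = readout at or below -70, meaning at least 70% loss of cells showing the perinucleolar compartment, a nuclear body marking cancer cells; inconclusive = readout between -30 and a set limit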;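 also: plate controls were DMSO wells for no effect and camptothecin positive control wells for full effect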
#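 Read-out is percentage of cells bearing a perinucleolar compartment, from automated 20x imaging of fixed, Hoechst-stained PC3M PTB-GFP cells. Cells were seeded 4 h, then exposed 16 h to compound (23 nl of library stock) in duplicate plates.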
# ALDH1A1 block: blocks purified human ALDH1A1 activity; Purified ALDH1A1, NADH fluorescence, propionaldehyde substrate; Potency, µM (doses to about 75.3 µM), inactives show at the top dose activity, negative = inhibition, most hits filed as inhibitors; hit rate 7.3% among 220,000; active = well fitted inhibition curve with a large enough effect, not every such curve was filed as active; inconclusive = small, poorly fitted or top-dose-only effect, or another doubt; inactive = no such curve, though single readings can be large or run the other way;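 also: potency is read from the fitted curve at half-maximal effect; plate controls were no enzyme wells and a reference inhibitor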
# ALOX12 inhib: inhibitors of human 12-lipoxygenase (ALOX12) | P18054 | purified 12-hLO, xylenol orange hydroperoxide absorbance | Potency, µM (highest dose often 57.1 µM), without a hit: top-dose activity change, negative = inhibition, most hits filed as inhibitors | hit rate 0.12% among 150,000 | AID 1452; also: potency is read from the fitted curve at half-maximal effect; nearly all actives have a fitted effect of over 55% in size
#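 Lipoxygenase turnover measured by absorbance at 573 and 405 nm after Fe-XO development. Human 12hLO 150 nM, arachidonate 40 uM, pH 7.0 Hepes buffer with detergent; 15 min compound preincubation, 30 min reaction.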
# HPGD inh: blocks human HPGD enzyme activity | Potency, µM, for the others: at the top dose activity change, negative = inhibition, actives largely listed as inhibitors | purified HPGD, NADH fluorescence kinetic, PGE2 substrate | hit rate 4.3% among 150,000 | P15428; active = well fitted inhibition curve with a large enough effect, not every such curve was filed as active; inconclusive = small, poorly fitted or top-dose-only effect, or another doubt; inactive = no such curve, though single readings can be large or run the other way; also: potency is read from the fitted curve at half-maximal effect
# Target sequence (P15428 whole entry, looked up): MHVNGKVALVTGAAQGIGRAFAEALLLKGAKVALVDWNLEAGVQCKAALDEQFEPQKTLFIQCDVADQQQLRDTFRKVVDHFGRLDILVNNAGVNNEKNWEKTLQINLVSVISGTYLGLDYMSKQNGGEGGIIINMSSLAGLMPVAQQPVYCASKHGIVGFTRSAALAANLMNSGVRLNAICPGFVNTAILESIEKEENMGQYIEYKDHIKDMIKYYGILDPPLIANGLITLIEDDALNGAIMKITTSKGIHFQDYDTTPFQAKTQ
#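 20 nM HPGD preincubated 15 min at room temperature with compound in 50 mM Tris-HCl pH 8, 0.01% Tween 20. Started with 1 mM NAD+ and 30 uM prostaglandin E2; NADH fluorescence (360/450 nm) read 5 times over 30-s intervals, last minus first.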
# Active calls of the source: *; i = inactive; ? = inconclusive; . = no result shown; [ ] = another dose, or the depositor's remark. Unless noted, calls follow the shape of the dose curve; as a rule, active = well fitted curve in the direction sought with a large enough effect; inconclusive = small, poorly fitted or top-dose-only effect, or another doubt; inactive = no such curve, though single readings can be large; an effect the other way counts as inactive or inconclusive. Unless noted, % is scaled to controls: 0 for no effect and ±100 for the full control effect.
SMILES,aGal spleen mod,GLA inh pH 4.5,PNC assembly inh,ALDH1A1 block,ALOX12 inhib,HPGD inh
Cc1cc(C)cc(NC(=S)/C(=C(\[O-])c2ccc(Cl)s2)[n+]2cccc(C)c2)c1,2%,-5,.,25µM*,.,.
CN1CCN(C(=O)c2ccc3c(=O)n(Cc4ccc(Cl)cc4)c(=S)[nH]c3c2)CC1,2%,7,-8,22µM*,-18%,-19%
CCOC(=O)c1cccc(NC(=O)CCS(=O)(=O)c2cccs2)c1,0%,-5,44,20µM*,-4%,-9%
CC1=Nn2c(nnc2-c2n[nH]c3c2CCC3)SC1,-3%,-6,?,1%,5%,-3%
S=c1[nH]nc(CN2CCCCC2)n1-c1ccc(Cl)cc1,-13%,10,.,-2%,.,.
COc1ccc2c(c1)O[C@@H](c1ccc3c(c1)OCO3)[C@H](OC(=O)Nc1ccc(OC(F)F)cc1)C2=O,-4%,-3,.,-2%,.,-3%
COC(=O)[C@@H]1O[C@@H](c2c(OC)c(OC)c(C)c(OC)c2OC)[C@H](C)[C@@H](O)[C@@H]1C,9%[17.5 µM],.,.,0%[13.5 µM],.,.
COc1cc(O)c(C(=O)/C=C/c2ccc(OC)c(O)c2)c(OC)c1,-21%,-3,.,14µM*,-28%,7.9µM*
CC1CCN(C(=O)CSc2nc3[nH]ncc3c(=O)[nH]2)CC1,4%,4,?,11µM*,-6%,-17%
Cc1ccc(CSc2nnc(-c3ccc4c(c3)OCO4)o2)cc1,7%,6,6,-2%,-4%,-27%
COCCCNC(=O)C1CCN(S(=O)(=O)c2c(C)noc2/C=C\c2ccc(OC)cc2)CC1,-4%,2,-109*,?,2%,i
COC(=O)c1cc2c(cc1Cl)N1CCCCCC1=NS2(=O)=O,-4%,-4,.,.,.,.
COC(=O)C1=C(C(=O)OC)[C@@H]2N(C)c3ccc(OC)cc3[C@@]23C[C@@H](C(=O)OC)N(S(=O)(=O)c2c(C)noc2C)C3=N1,7%[17.5 µM],7,.,7%[13.5 µM],-7%[11.4 µM],-5%
Cc1[nH]c(=O)[nH]c(=O)c1S(=O)(=O)N(C)Cc1ccccc1,4%,4,-106*,6%,-4%,-7%
CC(=O)c1ccc(NC(=O)CN2CCN(c3ncccn3)CC2)cc1,-1%,1,18,8.9µM*,-14%,-5%
C=CCNC(=O)/C(=C\C=C\c1ccccc1)NC(=O)c1ccc(OCCCC)cc1,-12%,-7,-105*,4%,4%,-19%
Cc1nc2ccc(NC(=O)c3ccc(Cl)c([N+](=O)[O-])c3)cc2s1,-1%,-3,-17,5%,1%,-1%
COc1ccc(N2CCN(S(=O)(=O)c3ccc4c(c3)OCCO4)CC2)cc1,4%,-10,.,-5%,.,.
Cc1ccnc(NC(=O)c2cc(-n3cnnc3)ccc2Cl)c1,-9%,1,-100*,-1%,0%,-9%
COc1ccc(CNC(=O)C(c2ccc(C)o2)N(C(=O)c2csnn2)c2ccc(C(C)C)cc2)cc1 (stereo not drawn),-2%,-16,-22,2µM*,-1%,-11%
O=C(c1cccc(S(=O)(=O)NCc2ccccc2)c1)N1CCN(Cc2ccccc2)CC1,14%,7,21,18µM*,2%,-10%
Cc1cccc(OCC(=O)Nc2cc(S(=O)(=O)N3CCCCC3)ccc2N2CCN(C)CC2)c1,-5%,-5,.,11µM*,.,.
O=C(Cl)CCCCCCCC(=O)Cl,2%,.,.,.,.,.
[O-]/C(=C(\C(=S)Nc1ccccc1F)[n+]1ccccc1)c1ccc(-c2ccccc2)cc1,0%,1,.,18µM*,.,.
CCCCCC(=O)Nc1sc(C)c(C)c1C#N,-2%,0,?,10µM*,-10%,25µM*
SMILES,aGal spleen mod,GLA inh pH 4.5,PNC assembly inh,ALDH1A1 block,ALOX12 inhib,HPGD inh
O=C(COc1cccnc1[N+](=O)[O-])c1c[nH]c2ccccc12,-11%,-3,.,?,.,.
COC(=O)c1ccc(CN(C(C)=O)c2ccccc2)o1,-8%,-1,-12,20µM*,-1%,-5%
CCOC(=O)C1(CCCc2ccccc2)CCN(C(=O)CCc2cnccn2)CC1,-6%,0,.,4µM*,.,.
CCC(=O)Nc1ccc(Br)cn1,-2%,8,.,12%,.,.
CCOC(=O)CSc1nc(C)cc(=O)[nH]1,8%,4,-9,4%,0%,-8%
C(=N\Nc1nc(-c2ccccc2)cs1)/c1ccncc1,-2%,0,.,?,.,.
COc1ccc(C(C)=O)cc1COC(=O)CNC(=O)c1ccccc1F,1%,1,?,7.1µM*,3%,?
COC(=O)c1ccc(C(NC(=O)OCc2ccccc2)/C(C)=C/[C@@H](C)C(=O)NCc2cccnc2)cc1 (stereo partly drawn),-4%,13,.,-5%,4%,-4%
CCCC(C(=O)NC1CCCCC1)N(Cc1ccco1)C(=O)CNS(=O)(=O)c1ccccc1 (stereo not drawn),9%,1,23,10µM*,3%,-3%
O=C(N/N=C/c1ccco1)c1cc(-c2cccc3ccccc23)n[nH]1,2%,-2,47,-4%,-3%,25µM*
CCn1c(=O)cc(OCC(=O)Nc2ccc(OC)c(OC)c2)c2ccccc21,-4%,-15,.,16µM*,.,.
O=C(NNc1ccnc2cc(Cl)ccc12)C1CCCCC1,-4%,-9,.,5%,.,.
O=C(Nc1cccc(O)c1)c1cc(S(=O)(=O)N2CCCC2)ccc1Cl,24%,1,-6,5µM*,1%,-7%
Cc1ccc(NC(=O)CSc2nnc(C3COc4ccccc4O3)o2)c(Cl)c1 (stereo not drawn),-1%,3,.,2.8µM*,.,.
CCN(Cc1nc2ccccc2c(=O)[nH]1)Cc1cc(=O)oc2cc(OC)ccc12,11%,3,-21,?,0%,-14%
O=C(CCl)Nc1cn(-c2ccccc2)nc1-c1ccc(F)cc1,0%,5,.,?,.,.
O=C(c1cc(-c2ccc(Cl)c(Cl)c2)on1)N1CCCC1,-2%,6,10,13%,-6%,-10%
CCCC/C(=N\NC(=O)c1ccc(Br)o1)c1ccccc1,-3%,2,-114*,-3%,1%,-3%
c1cc2c3c(cccc3c1)C(N1CCOCC1)=N2,1%,-15,.,.,.,.
COc1ccc(C(=O)/C(=C\c2ccco2)N2C=CC=CC2=C(C#N)C#N)cc1,4%,-24,-26,?,-11%,?
Cn1c(CO)cnc1SCC(=O)c1ccc(Cl)cc1,-4%,-4,.,22µM*,.,.
O=C(c1cnc2c(c1)COc1ccc(Cl)cc1-2)c1ccccc1O,-3%,-5,?,14%,3%,-17%
Cc1nc(SCC(=O)c2ccc(Cl)s2)c2oc3ccccc3c2n1,0%,2,-25,?,0%,2.2µM*

# Screens as filed in PubChem BioAssay.
